The panel holds about 83,000 compounds, 20% with a hit somewhere; the sample as a whole holds those more often.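 For each line, cells grew in 96-well plates with the test compound present at a single concentration for 48 hours.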 The source made the active and inactive calls. Rule for the calls: active = growth percent below 10; inactive = the rest.
Tests used:
Assay in all cases: NCI-60 one-dose screen, 48 h (100 = growth as untreated, 0 = no growth, -100 = all killed)
Conditions in all cases: 10 µM
NCI-H23 lung = test system: NCI-H23 lung
NCI-H226 lung = test system: NCI-H226 lung
NCI-H322M lung = test system: NCI-H322M lung
HOP-62 NSCLC = test system: HOP-62 NSCLC
NCI-H460 lung = test system: NCI-H460 lung
HOP-92 NSCLC = test system: HOP-92 NSCLC
NCI-H522 lung = test system: NCI-H522 lung
A549/ATCC NSCLC = test system: A549/ATCC NSCLC
786-0 renal = test system: 786-0 renal
COLO 205 colon = test system: COLO 205 colon

Measured: growth

Cc1nnc2c3nnc(-c4ccc(Cl)cc4)n3c3ccccc3n12
inactive: NCI-H23 lung 103% | NCI-H226 lung 94.7% | NCI-H322M lung 86.4% | HOP-62 NSCLC 93.4% | NCI-H460 lung 103% | HOP-92 NSCLC 79.5% | NCI-H522 lung 86.6% | A549/ATCC NSCLC 96.8% | 786-0 renal 97.2% | COLO 205 colon 111%

CCCCCCCCCCCCCC[n+]1ccc(C)cc1
inactive: NCI-H226 lung 31.7%
active: NCI-H23 lung -19% | NCI-H322M lung 5.57% | HOP-62 NSCLC -39.2% | NCI-H460 lung -74.1% | HOP-92 NSCLC -49.7% | NCI-H522 lung -11.8% | A549/ATCC NSCLC -30.5% | 786-0 renal -3.94% | COLO 205 colon -89.9%

O=C(Nc1cccc(Cl)c1)Nc1cc2ncncc2cc1OCc1cccc(F)c1
active: HOP-62 NSCLC -4.3% | NCI-H460 lung 4.36% | HOP-92 NSCLC -4.78% | NCI-H522 lung -8.47% | A549/ATCC NSCLC 2.26% | COLO 205 colon -69.6%
inactive: NCI-H23 lung 20.6% | NCI-H226 lung 37.1% | NCI-H322M lung 15.5% | 786-0 renal 39%

COc1ccc(NC(=O)CCn2cnc3c(cc(-c4ccccc4)n3-c3ccccc3)c2=O)cc1
inactive: NCI-H23 lung 85.8% | NCI-H226 lung 88.8% | NCI-H322M lung 109% | HOP-62 NSCLC 11.2% | NCI-H460 lung 91.8% | HOP-92 NSCLC 69.1% | NCI-H522 lung 45.1% | A549/ATCC NSCLC 85.8% | 786-0 renal 88.7% | COLO 205 colon 114%

CCc1nn2c(-c3ccccc3)c(-c3cc(OC)c(OC)c(OC)c3)nc2s1
inactive: NCI-H23 lung 98.3% | NCI-H226 lung 84.6% | NCI-H322M lung 82.4% | HOP-62 NSCLC 98.7% | NCI-H460 lung 88.3% | HOP-92 NSCLC 49.8% | NCI-H522 lung 70.9% | A549/ATCC NSCLC 92.1% | 786-0 renal 76.5% | COLO 205 colon 84.9%

N#Cc1c(-c2ccccc2)nc(SCC(=O)N2CCOCC2)[nH]c1=O
inactive: NCI-H23 lung 104% | NCI-H226 lung 98% | NCI-H322M lung 98.1% | HOP-62 NSCLC 83.7% | NCI-H460 lung 105% | HOP-92 NSCLC 88.9% | NCI-H522 lung 83.6% | A549/ATCC NSCLC 101% | 786-0 renal 100% | COLO 205 colon 105%

COc1ccc(C(C)=O)cc1N1C(=O)C2C(C1=O)C1(c3ccccc3)C(=O)C2(c2ccccc2)C(c2ccc(C)cc2)=C1c1ccc(C)cc1 (stereo not given)
inactive: NCI-H23 lung 42.8% | NCI-H226 lung 32.9% | NCI-H322M lung 27.6% | HOP-62 NSCLC 33.4% | HOP-92 NSCLC 49.6% | NCI-H522 lung 21.2% | 786-0 renal 22.1% | COLO 205 colon 23.4%
active: NCI-H460 lung 4.54% | A549/ATCC NSCLC 6.68%

O/N=C1\CCC2CCCCC2C1 (stereo not given)
inactive: NCI-H23 lung 103% | NCI-H226 lung 103% | NCI-H322M lung 106% | HOP-62 NSCLC 108% | NCI-H460 lung 103% | HOP-92 NSCLC 82.9% | NCI-H522 lung 93.4% | A549/ATCC NSCLC 96.6% | 786-0 renal 105% | COLO 205 colon 114%

c1ccc(CC(NCCNC(Cc2ccccc2)c2ccccc2)c2ccccc2)cc1 (stereo not given)
active: NCI-H460 lung -13.9% | HOP-92 NSCLC -9.41% | NCI-H522 lung -40.5% | COLO 205 colon -59.5%
inactive: NCI-H23 lung 25% | NCI-H226 lung 38% | NCI-H322M lung 66.2% | HOP-62 NSCLC 61.1% | A549/ATCC NSCLC 36.8% | 786-0 renal 35.9%

FC(F)(F)c1ccc(-c2ncc(-c3ccc(C(F)(F)F)cc3)c(NCc3cc(C(F)(F)F)cc(C(F)(F)F)c3)n2)cc1
inactive: NCI-H23 lung 39.3% | NCI-H226 lung 46.7% | NCI-H322M lung 90.9% | HOP-62 NSCLC 62.6% | NCI-H460 lung 38.5% | NCI-H522 lung 43.3% | A549/ATCC NSCLC 65.7% | 786-0 renal 53.9% | COLO 205 colon 74.9%
active: HOP-92 NSCLC -6.55%

— PubChem BioAssay (NCI)
